Source: PubChem BioAssay
Hits are enriched below; roughly 3.6% of the tested compounds scored in any of these assays.
Anthrax LF inh2 = inhibitors of Bacillus anthracis lethal factor protease; inhibition, % at 10 µM; AID 588501; multiplex microsphere protease cleavage assay, LF; P15917; 0.12% of 360,000 active; further: plate controls were buffer without enzyme for full effect and enzyme alone for no effect
Bead autofluor = flagged as autofluorescent in microsphere protease counterscreen. compound autofluorescence counterscreen, microsphere flow cytometry; hits give high values. fluorescence intensity (concentration not given with the values). 3.1% of 360,000 active. AID 624483; in the data active means fluorescence intensity above about 16000; inconclusive means no clear call, values can overlap the other calls
SARS 3CLpro inh = SARS-CoV 3CLpro protease inhibition. recombinant SARS-CoV 3CLpro, quenched FRET peptide cleavage. 0.14% of 290,000 active. inhibition, % at 6 µM. AID 1706. P0C6X7; in the data active means inhibition above about 12%
BJeLR lethal = kills HRASV12-expressing BJeLR cells; BJeLR (HRASV12) viability, CellTiter-Glo ATP luminescence, 48 h; inhibition, % (no concentration beside the values); 0.17% of 300,000 active; in the data active means inhibition above about 50%; inconclusive means no clear call, values can overlap the other calls
BoNT-F LC inh = blocks Botulinum neurotoxin F light chain protease. Multiplex microsphere protease cleavage assay, flow cytometry. inhibition, % at 10 µM. 0.22% of 360,000 active. AID 588497; in the data active means inhibition above about 35%, passing the limit was not always enough; inconclusive means no clear call, values can overlap the other calls; further: plate controls were buffer without enzyme for full effect and enzyme alone for no effect
BoNT A protease = inhibitors of Botulinum neurotoxin A light chain protease. multiplex microsphere protease substrate cleavage, flow cytometry. inhibition, % at 10 µM. 0.17% of 360,000 active. AID 588499; further: plate controls were buffer without enzyme for full effect and enzyme alone for no effect
* hit, by the source's call; ? = inconclusive; . = no result shown. Unless noted, no stated cut-off is given here; in the data, active means inhibition above about 30%; inconclusive means no clear call, values can overlap the other calls; inactive means below that.

SMILES | Anthrax LF inh2 | Bead autofluor | SARS 3CLpro inh | BJeLR lethal | BoNT-F LC inh | BoNT A protease
CC(C)c1nnc(N2C(=O)C(O)=C(C(=O)c3cccs3)C2c2ccccc2)s1 (stereo not given) | 4 | 4686 | -6 | -6 | 10 | 0
COc1cccc(-c2nnc3sc(-c4ccc(C)cc4)nn23)c1 | . | . | -3 | -4 | . | .
CCN1C(c2ccccc2)=C(c2ccccc2)S/C1=C/C=C1\SC(=S)N(C)C1=O | 41* | 2608 | 6 | . | -37 | 141*
CC1CCCN(S(=O)(=O)c2ccc3c(c2)OCCO3)C1 (stereo not given) | -1 | 3887 | . | . | 4 | -1
Oc1c(CN2CCc3ccccc3C2)cc(Cl)c2cccnc12 | -11 | 5383 | 2 | 65* | -16 | -2
COc1ccc(CCNC(=O)CSc2nnc3ccccn23)cc1 | -3 | 4645 | 4 | -5 | -1 | -1
CCCn1c(NC(=O)c2cccc(S(=O)(=O)N3CCCC3)c2)nc2ccccc21 | -3 | 16663* | 4 | 5 | -5 | -1
O=C(O)c1ccc(-c2ccc(OS(=O)(=O)c3ccccc3F)cc2)cc1 | -2 | 5387 | 2 | -15 | 8 | -1
CCOc1ccccc1NC(=O)c1cc2ccccc2o1 | -6 | 3566 | . | . | -14 | 0
CSc1ccccc1NC(=O)c1cc(-c2cccs2)on1 | -1 | 24196* | 1 | -9 | 2 | ?
CCOc1ccc(N(Cc2cc3ccc(C)cc3[nH]c2=O)C(=O)COC)cc1 | 0 | 4792 | 0 | -1 | -5 | 0
O=C(CN1CCc2ccccc2C1)Nc1ccccc1N1CCCCCC1 | -3 | 23403* | 4 | -14 | -3 | 0
COc1ccccc1NC(=O)C1CCN(c2ncnc3c2nc2n3CCCCC2)CC1 | 3 | 4447 | -1 | 4 | 3 | 0
COc1ccc(-c2noc(-c3ccccc3C(=O)N3CCOCC3)n2)cc1 | 1 | 20897* | -1 | -21 | 9 | 6
Cc1cc(CC(C)C)n(-c2nc3ccccc3c(=O)n2OCc2ccccc2)n1 | -3 | 23326* | 5 | -10 | -6 | ?
Cc1cc(Oc2nnnn2-c2ccccc2)ccc1Cl | -2 | 19957* | 4 | 11 | 1 | ?
CCCCOC(=O)CSc1n[nH]c(=O)[nH]c1=O | 1 | 23897* | 3 | 8 | -2 | 0
CCOC(=O)c1c(C)c(C(=O)NCCN2CCOCC2)c(C)n1C | -14 | 13279 | -5 | 8 | 13 | 13
CCn1c(COc2cccc(OC)c2)nnc1SCC(=O)Nc1cc(OC)ccc1OC | -10 | 23149* | -1 | -4 | -4 | -2
CC(=O)c1cccc(S(=O)(=O)N2CCCC(c3nc(-c4ccc(C)o4)no3)C2)c1 (stereo not given) | -2 | 17085* | 3 | -7 | -3 | ?
COc1ccc(S(=O)(=O)N2CCOCC2)cc1NC(=O)CN1C(=O)NC2(CCCC2)C1=O | -12 | 3657 | . | . | -3 | 0
CC(=O)Nc1ccc(NC(=O)CCCCCN2C(=O)c3ccccc3C2=O)cc1 | -6 | 18712* | -1 | 2 | 4 | 4
O=C(c1ccccc1)c1nc2ccccc2n(CCCn2c(=O)c(C(=O)c3ccccc3)nc3ccccc32)c1=O | 6 | 16402* | -5 | 6 | 0 | 1
CCOc1ccc(S(=O)(=O)NCc2cccnc2)cc1C | 1 | 4322 | 1 | 4 | -9 | -1
CC(C)C(C(=O)Nc1ccc2c(c1)OCO2)N1C(=O)c2ccccc2C1=O (stereo not given) | -2 | 20817* | 3 | . | 0 | ?
SMILES | Anthrax LF inh2 | Bead autofluor | SARS 3CLpro inh | BJeLR lethal | BoNT-F LC inh | BoNT A protease
COC(=O)c1sccc1NC(=O)c1ccc(Br)s1 | 2 | 22720* | -5 | -7 | 0 | 0
Cc1cc(NC(=O)Cn2nnc3sc4c(c3c2=O)CCC(C(C)(C)C)C4)no1 (stereo not given) | 0 | 24311* | 3 | 1 | -4 | ?
CCOC(=O)C1=C(C)NC(=O)NC1c1cccc(OC)c1OCc1ccccc1Cl (stereo not given) | -3 | 23671* | 2 | -6 | -2 | ?
N#Cc1c(N)nc2c(c1-c1cccnc1)CCCCC2 | -6 | 21866* | 0 | 13 | -1 | ?
COc1cccc(OC)c1C(=O)NC(=S)Nc1cc(-c2nc3ccccc3[nH]2)ccc1Cl | -2 | 2634 | -1 | 0 | -1 | 0
CCOC(=O)Cc1csc(NC(=O)CSc2nnc(-c3ccc(NS(=O)(=O)CC)cc3)o2)n1 | 3 | 21681* | 0 | 0 | 3 | 2
COC(=O)c1ccc(OCC(=O)Nc2nn(-c3ccccc3)nc2C(N)=O)cc1 | 0 | 22226* | -7 | -1 | -4 | ?
O=c1c2ccccc2nc(/C=C/c2ccc([N+](=O)[O-])cc2)n1CCCO | 12 | 8634 | 2 | 8 | 9 | 14
CCc1ccc(C(C)NC(=O)/C=C/c2ccc(Br)cc2)cc1 (stereo not given) | -1 | 22674* | 2 | 3 | 2 | -1
Cn1c(=O)c2cc(NC(=O)Cc3cccc4ccccc34)ccc2n1-c1ccccc1 | 2 | 3907 | . | . | 0 | 1
Cc1ncsc1C(=O)N1N=C2/C(=C/c3ccc(N4CCOCC4)cc3)CCCC2C1c1ccc(N2CCOCC2)cc1 (stereo not given) | -4 | 24267* | 7 | -1 | -4 | -2
CCCCn1cnc2c(oc3ccccc32)c1=O | 19 | 3368 | -2 | -3 | 15 | 1
CCN(C[C@H]1N[C@@](Cc2ccccc2)(C(=O)OC)[C@H]2C(=O)N(C)C(=O)[C@@H]12)S(=O)(=O)c1ccc(C(C)(C)C)cc1 | -3 | 3602 | . | . | 0 | 0
Cc1cccc(OCC(=O)Nc2ccc3nc(C)sc3c2)c1 | 4 | 3368 | 0 | 4 | 2 | 1
CCN1CCN(Cc2cc(Br)cc(OC)c2O)CC1 | 2 | 22198* | -6 | 0 | 0 | 0
CCOC(=O)N1CCN(c2cc(C)c(C(C)=O)cc2F)CC1 | 0 | 10101 | -1 | -9 | 1 | 2
O=C1c2ccccc2S(=O)(=O)N1CC(O)COc1ccc(Br)cc1 (stereo not given) | -1 | 16210* | 0 | 9 | 5 | 2
CC(=O)Nc1ccc(NC(=O)CC2Nc3cccc4cccc(c34)NC2=O)cc1 (stereo not given) | . | . | 3 | -11 | . | .
COc1ccc2c(=O)c(Oc3ccc(C(=O)O)cc3)c(C(F)(F)F)oc2c1 | -9 | 4568 | 3 | 4 | -4 | -1
COc1ccc(N2CCN(C(=O)c3ccc(S(=O)(=O)N4CCOCC4)cc3)CC2)cc1 | 2 | 22765* | -1 | 3 | 2 | 0
O=C(CSc1nc2ccccc2c(=O)n1NC(=O)Cc1ccccc1)NCc1ccccc1 | 0 | 23372* | 6 | -3 | -7 | -2
CCN(CC)C(=O)COc1ccc(S(=O)(=O)N2CCOCC2)cc1 | 0 | 16440* | -1 | 1 | 3 | 0
O=C(NCc1ccc(Cl)cc1)C1=Cc2cc(Cl)ccc2OC1 | 1 | 21246* | 1 | 2 | 1 | 2
Cn1cc(-c2csc(C(C)(O)c3cccnc3)n2)cn1 (stereo not given) | -6 | 3353 | . | . | -7 | -1
CCOc1cc(/C=N/N2CCN(Cc3ccccc3)CC2)ccc1O | -10 | 4030 | -6 | -2 | ? | 0
